aSyn 5UTR act – Activators via SNCA 5'UTR binding, MLPCN; alpha-synuclein 5'UTR reporter, activators screen; activity score, % (tested at 7.5 µM), hits read low; 300,000 compounds, 7.1% hits; in the data active means activity score below about -60%
Numbers stand for hits; - = inactive. Not all results are given here.

SMILES	aSyn 5UTR act
O=[N+]([O-])c1ccccc1-c1ccc(C(=S)N2CCCC2)o1	-132
O=C(NC1CCCCCC1)c1cc2ccccc2oc1=O	-139.2
CN(C)/C=C/C(=O)c1cnc(-c2ccccc2Cl)s1	-127.5
CCOc1ccc(NCC(=O)N/N=C/C=C/c2ccccc2)cc1	-84
Cc1cc(C)c(C)c(OCC(=O)O/N=C(\N)c2ccccn2)c1	-110
O=C(NC(=S)N(CCc1ccccc1)CCc1ccccc1)c1ccco1	-
O=C(/C=C1\SC(=O)N(CC(=O)Nc2ccc(F)cc2)C1=O)Nc1ccc(Cl)cc1	-195.9
O=[N+]([O-])c1cc(-c2cnc3ccccc3n2)ccc1Oc1ccc(Cl)cc1	-64.8
Cc1cc(C)nc(Nc2ccc(C)c([N+](=O)[O-])c2)n1	-99.4
Cc1cc(C(=O)CSc2cccc[n+]2[O-])c(C)n1-c1ccc(OC(F)F)cc1	-103
CCCCCC(=O)Nc1ccc2ccccc2c1	-174.7
Cc1ccc(C)n1-c1ccc(C(=O)Nc2ccccc2)cc1	-81.7
Cc1ccc(C2CN=NC23CCc2ccccc2C3=O)cc1 (stereo not given)	-80
Nc1n[nH]c(N)c1N=Nc1ccc2c(c1)OCO2	-229
COc1cccc(NC(=O)/C=C/c2ccco2)c1	-158
CN(C)/C=C(\C#N)C(=O)Nc1ccc(F)cc1	-96
CCOc1ccc2[nH]c(C(=O)N/N=C/c3ccc(OC)cc3)cc2c1	-
O=C(NC(=S)NNC(=O)c1cnccn1)c1ccc(Cl)cc1	-
CC1(C)Cc2c(sc(NC(=O)c3ccc(Br)o3)c2C#N)CO1	-91
O=C(NC1CCCCC1)C(=S)NCc1ccccc1	-71
O=C(Cc1noc2ccccc12)Nc1ccc(Cl)cc1	-69
CC(/C=C/c1ccc(OCc2ccccc2)cc1)=N\O	-133
O=C(NC(=S)Nc1ccccc1Br)c1ccco1	-86
CN(C)CCNC(=O)c1cc2c(s1)-c1ccc(Cl)cc1SC2	-
CC(C)Oc1ccccc1C1CC(=O)Nc2cc3c(cc21)OCCO3 (stereo not given)	-
SMILES	aSyn 5UTR act
Cc1ccc(/C=C2\SC(=S)N(CCCC(=O)NNC(=O)c3ccccc3O)C2=O)cc1	-
CCN(CC)CCCNc1nc2ccccc2c2nc(-c3ccncc3)nn12	-280.7
CC1Oc2ccccc2N(CC(=O)Nc2ccc3c(c2)OCCO3)C1=O (stereo not given)	-76.6
COc1ccc(-c2csc(NC(=S)NC(=O)/C=C/c3ccco3)n2)cc1OC	-
Cc1csc(NC(=O)c2ccc(Cl)nc2)n1	-93
CC(C)C(=O)NC(c1ccco1)c1ccc2cccnc2c1O (stereo not given)	-
Oc1cccc(/C=N\Nc2nncc(-c3ccccc3)n2)c1	-210
CCS(=O)(=O)Nc1ccc(C2=NN(C(=S)Nc3ccccc3)C(c3ccco3)C2)cc1 (stereo not given)	-80.5
CC(C)OC(=O)CC12CN(C)CC(CC(=O)OC(C)C)(CN(C)C1)C2=O	-98
CCC(C)NC(=O)Cc1c(C)c2cc3c(cc2oc1=O)OC(C)(C)CC3 (stereo not given)	-118
CCC1CCCCN1CC(O)Cn1c2ccccc2n2c(=O)cc(C)c(C#N)c12 (stereo not given)	-63.8
COc1ccccc1-c1nnc(Sc2nc([N+](=O)[O-])nn2C)o1	-83
CCC(=O)NC(c1ccc(Cl)cc1Cl)c1ccc2cccnc2c1O (stereo not given)	-
CCCNC(=S)Nc1ccc(Nc2ccccc2)cc1	-87
O=C(Nc1ccc(Nc2ccccc2)cc1)c1ccc(F)cc1	-75
O=C(ONc1ccc(N=NC(=O)c2ccccc2O)cc1)c1ccccc1	-86
Cc1ccccc1-c1nc(-c2ccc(Br)o2)no1	-110.1
Cc1cccc(C(=O)Nc2ccc(C(=O)c3ccccc3)cc2)c1	-106
CC(=O)c1ccc(NS(=O)(=O)c2c(C)cc(C)cc2C)cc1	-102
Cc1ccc(OC(=O)c2cccc(S(=O)(=O)N3CCCC3)c2)c(-n2nc3ccccc3n2)c1	-161.6
COc1ccccc1-c1nnc(SCC(=O)Nc2ccc(Cl)cc2Cl)o1	-83
O=C(CSc1ccccc1)Nc1ccc(N2CCOCC2)c(F)c1	-99.4
O=C(/C=C/c1ccc([N+](=O)[O-])s1)N1CCCC1	-102
CCCCCC(=O)Nc1nc2ccccc2[nH]1	-177
CC(=O)c1ccc(NS(=O)(=O)c2cccc(C)c2)cc1	-127.4
SMILES	aSyn 5UTR act
C/C(=N\Nc1nc(N)cc(Cl)n1)c1ccc(F)cc1	-71.1
CC1=NN(c2ccccc2)C(=O)/C1=C/c1c(O)n(-c2ccc(F)c(Cl)c2)[nH]c1=O	-104.7
Clc1ccc(COn2nnc3ccccc32)c(Cl)c1	-151
CCNC(=S)NNC(=O)c1cc(-c2cccc(C)c2)nc2ccccc12	-116
Cc1ccc(-c2cc(-c3cccs3)[nH]n2)c(O)c1	-128
COc1ccc(NC(=O)CCn2cc(C)c3ccccc32)cc1	-75.7
COc1ccc(S(=O)(=O)N[C@@H](C)C(=O)OCC(=O)Nc2cc3oc4ccccc4c3cc2OC)cc1	-129
CC(C)c1ccc(NC(=S)NCc2cccs2)cc1	-85.7
CC(=O)Nc1nc2ccccc2n1Cc1ccccc1Cl	-
COc1ccc(C(=O)Nc2ccc(Cl)c(Cl)c2)c(OC)n1	-104
CC(C)(C)c1csc(NC(=O)C2=COCCO2)n1	-107.1
C#CCN1C(=O)S/C(=C\c2ccc(-c3ccc(Cl)c(C(=O)O)c3)o2)C1=O	-93
OCc1cn(-c2ccccc2)nc1-c1ccc2c(c1)OCCO2	-133
O=C(CCS(=O)(=O)c1ccccc1)Nc1ccc(-c2nc3ccccc3s2)c(O)c1	-93
O=C(/C=C/c1ccccc1[N+](=O)[O-])NCCN1C(=O)S/C(=C\c2ccc(F)cc2)C1=O	-113
COc1ccccc1NC(=O)Nc1ccc2c(c1)OCCO2	-131
COc1cc(/C=N/O)ccc1OCc1ccccc1Cl	-113
NS(=O)(=O)c1ccc(N/N=C/c2cn(-c3ccccc3)nc2-c2ccccc2)c([N+](=O)[O-])c1	-121
CS(=O)(=O)Nc1ccc(C(=O)NCCc2ccccc2)cc1	-124.8
Cc1cccnc1NC(=O)Nc1cccc(Cl)c1	-186
COc1ccc(-c2cn(Cc3ccc(C)cc3)nn2)cc1	-108
COc1ccc(-c2cc(C(=O)Nc3ccc(C)c(C)c3)no2)cc1	-124
C(=N\Nc1nc(-c2ccccc2)cs1)/c1ccncc1	-230
CC(C)(C)C1CCC(OC(=O)CN2CCOCC2)CC1 (stereo not given)	-107.9
Cn1cc(C(=O)Nc2ccc(Cl)c(Cl)c2)cn1	-85
SMILES	aSyn 5UTR act
CCN(CC)S(=O)(=O)c1ccc(N2CCc3ccccc3C2)nc1	-78
Cc1ccc(NC(=O)C(=O)c2ccc(C)cc2)cc1	-208
O=C1NC(=O)/C(=C/c2ccc(-c3cccc([N+](=O)[O-])c3)o2)S1	-125.6
Cc1cccc(CSc2ccc(-c3ccco3)nn2)c1	-174
CN1CCN(c2ccc(NC(=O)COc3ccccc3Cl)cc2)CC1	-65
O=c1oc2cc(OCc3ccc([N+](=O)[O-])cc3)ccc2c2c1CCCC2	-65
S=C(NCCc1ccccc1)NCCc1ccccc1	-214.8
CNS(=O)(=O)c1cccc(C(=O)Nc2cccc(Cl)c2)c1	-111.2
COc1ccc(OC)c(-c2cc(C(=O)Nc3cccc(Cl)c3)no2)c1	-67.9
CCCC12CN3CCN(CC(C3)/C1=N\NC(=O)c1ccccc1N)C2	-76.1
Cc1ccc(OCC(=O)N/N=C/c2cn(Cc3ccccc3)c3ccccc23)cc1	-
COc1ccc(NC(=S)Nc2ccccn2)c(OC)c1	-153
O=C(N/N=C/c1ccc[nH]1)c1sc2ccccc2c1Cl	-105
Cc1ccccc1CNC(=O)Nc1ccc(Cl)cc1	-110.2
C=C(C)CSc1nncn1/N=C/c1ccc(OC)cc1	-187
COc1ccc2[nH]c3c(C)c4ccncc4c(C)c3c2c1	-
